# Test results taken from PubChem BioAssay AID1942 (Johns Hopkins Ion Channel Center, 2009).
# The campaign covered roughly 2,400 compounds. About 580 (24%) were called active. Only a sample is shown. A number with no mark means an inactive call.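 The calls were made as follows: active = activity change at or above the mean plus 3 SD of buffer wells without dofetilide, per plate; inactive = the rest.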
# Target: Potassium voltage-gated channel subfamily KQT member 2 (Rattus norvegicus) (UniProt O88943)
# Sequence (O88943 whole entry, looked up): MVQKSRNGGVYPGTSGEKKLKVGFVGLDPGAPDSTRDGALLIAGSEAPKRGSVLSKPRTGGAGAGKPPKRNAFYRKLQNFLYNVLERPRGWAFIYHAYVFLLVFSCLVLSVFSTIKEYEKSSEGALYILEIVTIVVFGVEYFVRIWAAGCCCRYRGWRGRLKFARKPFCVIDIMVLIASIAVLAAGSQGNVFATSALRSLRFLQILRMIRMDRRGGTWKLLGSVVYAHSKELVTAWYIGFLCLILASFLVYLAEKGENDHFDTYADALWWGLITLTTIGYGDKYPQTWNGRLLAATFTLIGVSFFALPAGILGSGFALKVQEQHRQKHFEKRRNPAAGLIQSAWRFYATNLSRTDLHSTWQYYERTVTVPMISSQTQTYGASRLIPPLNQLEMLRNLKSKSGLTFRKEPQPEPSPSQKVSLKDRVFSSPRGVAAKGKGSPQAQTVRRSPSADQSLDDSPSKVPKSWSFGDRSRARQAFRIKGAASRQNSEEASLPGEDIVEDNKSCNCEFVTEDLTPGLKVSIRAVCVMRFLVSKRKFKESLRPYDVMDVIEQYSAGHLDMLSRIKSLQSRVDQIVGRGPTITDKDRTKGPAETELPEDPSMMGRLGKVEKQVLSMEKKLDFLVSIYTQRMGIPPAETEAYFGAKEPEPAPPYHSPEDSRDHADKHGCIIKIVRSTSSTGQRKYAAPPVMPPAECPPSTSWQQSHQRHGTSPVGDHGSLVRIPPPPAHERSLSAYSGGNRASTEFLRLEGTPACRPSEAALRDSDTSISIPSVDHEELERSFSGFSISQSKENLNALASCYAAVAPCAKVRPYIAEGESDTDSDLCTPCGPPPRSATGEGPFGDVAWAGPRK
# Assay: KCNQ2 potentiation in CHO cells – cell-based, FluxOR thallium flux, counter-screen for hERG block protector project, confirmation (AID 1942);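 also: normalized value minus buffer-control mean plus three SD of buffer wells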
# Settings: FluxOR thallium flux fluorescence, at 10 µM, active compounds read high
row,SMILES,"activity change, less the hit threshold"
1,CC(C)C(=O)Nc1c(-c2ccccc2F)c(=O)c2ccccc2n1C,-21.5%
2,CCCCCCCc1c(O)nc(SCC(=O)O)[nH]c1=O,-8.4%
3,O=C(CSc1nnc(SCc2ccccc2)s1)N/N=C/c1ccc(Cl)cc1Cl,-22.9%
4,CC(=O)Nc1ccc(S(=O)(=O)N2CCC(NC(=O)c3ccccc3)CC2)cc1,-20.1%
5,Cc1c(-c2ccccc2)sc2nc[nH]c(=S)c12,43.6% (active)
6,CCC1CCCCN1C(=S)NC(=O)c1cccs1 (stereo not given),-4.1%
7,S=c1nc(Cc2ccccc2)[nH]c2ccccc12,76.9% (active)
8,S=C(NCc1ccccc1)NCc1ccccc1Cl,-23.7%
9,CCCCOC(=O)c1ccc(NC(=S)NC(=O)c2c(Cl)cnn2C)cc1,-10%
10,CCN(C(=S)NC(=O)c1ccccc1Br)C1CCCCC1,62.1% (active)
11,C=CCOc1ccccc1/C=c1\sc2nc(=O)c(C)nn2c1=O,-17.3%
12,CC1CCCN(C(=O)COC(=O)c2cc(-c3cccs3)nn2-c2ccccc2)C1 (stereo not given),-25.5%
13,CC(C)(C)NC(=O)C(=O)NNC(=O)c1ccc(C(C)(C)C)cc1,27.1% (active)
14,O=C(NC(=S)Nc1ccccc1N1CCCC1)c1cccs1,-17.3%
15,COc1cc(Br)cc(C=Nc2cccc(C(F)(F)F)c2)c1O,5.7% (active)
16,O=C(COC(=O)C1C2CC3OC(=O)C1C3C2)Nc1ccc(Cl)cc1 (stereo not given),-17.9%
17,Cc1ccc(NC(=O)c2cc(-c3ccc4c(c3)OCO4)on2)cc1,-8.6%
18,Cc1[nH]c(-c2ccccn2)nc(=S)c1Cl,92% (active)
19,COc1ccccc1NC(=O)Cc1nnc(SCC(=O)Nc2nccs2)n1C,-13.3%
20,CCSc1nc(=S)cc(C)[nH]1,48.7% (active)
21,O=C(NC(=S)Nc1nc(-c2ccccc2)cs1)c1cccs1,-22.7%
22,CCN(CC)c1ccc(NC(=S)NC(=O)c2ccco2)cc1,35.9% (active)
23,CCCCN(C(=O)CNC(=O)c1cccs1)C(C(=O)NC1CCCC1)c1ccncc1 (stereo not given),-7.8%
24,O=C(O)CCCCCNc1nc(=S)[nH]c2ccccc12,-0.8%
25,C/C(=N\NC(=O)COc1ccc(C)cc1C(C)C)c1ccc(-n2ccnc2)cc1,-22.3%

row,SMILES,"activity change, less the hit threshold"
1,O=C(c1cccc2c1-c1ccccc1C2)N1CCCCC1,-20.1%
2,CCCCC1(O)CC(C(F)(F)F)=NN1C(=O)COc1ccccc1 (stereo not given),-22.2%
3,Cc1oc2cc(O)ccc2c(=O)c1N1C(=O)c2ccccc2C1=O,-14.7%
4,COc1cc(C2NC(=O)NC(C)=C2C(=O)OCC2CCCCC2)ccc1O (stereo not given),-7.2%
5,CC(NC(=S)NC1CCCCC1)c1ccccc1 (stereo not given),6.9% (active)
6,O=C(NC(=S)Nc1ccccc1N1CCCC1)c1ccc(-c2cccc([N+](=O)[O-])c2)o1,-10.1%
7,O=C(O)c1ccc(S(=O)(=O)/N=C2\C=C(Nc3ccccc3F)C(=O)c3ccccc32)cc1,3.9% (active)
8,CCc1cccc2c1NC(=O)C2(O)CC(=O)c1cccs1 (stereo not given),-20.9%
9,COC(=O)CC1C(=O)NCCN1C(=S)NC(=O)c1sc2ccccc2c1Cl (stereo not given),-11.2%
10,O=C(COc1nsnc1N1CCOCC1)Nc1ccc(Cl)cc1,-17.5%
11,CSc1nc2c(c(=O)[nH]1)C(c1ccc(Br)cc1)CC(=O)N2 (stereo not given),-18.9%
12,S=C(NCc1ccco1)N1CCN(c2nc(-c3ccccc3)cs2)CC1,-24.1%
13,CN(C)CCCN=C(NO)c1ccc(Cl)cc1Cl,-14.9%
14,O=C(Cc1ccccc1)Nn1c(-c2ccccc2)nc2ccccc2c1=O,29.9% (active)
15,CCOC(=O)c1c(N2C(=O)Nc3ccccc3N2O)n[nH]c1-c1cccc(Cl)c1,-9.4%
16,Cc1ccc(C(C(=O)NC(C)(C)C)N(Cc2cccnc2)C(=O)C(=O)NC2CCCCC2)o1 (stereo not given),-14.6%
17,O=C(O)c1cccc(C(=O)Nc2cccc(NC(=O)C3CCCO3)c2)c1 (stereo not given),-21.4%
18,CCCCNC(=O)CC(NS(=O)(=O)c1ccc(C)cc1)c1ccco1 (stereo not given),-14.3%
19,CCCOC(=S)NC(=O)c1sc2ccccc2c1Cl,10% (active)
20,Cn1c(=O)cc(-c2ccccc2)c2ccccc21,-20.4%
21,CCOC(=O)N/N=C/C=C/c1ccccc1[N+](=O)[O-],5.2% (active)
22,CC1CN(S(=O)(=O)c2ccc(-c3nc4ccccc4s3)cc2)CC(C)O1 (stereo not given),-3.8%
23,S=c1nc(C2CC2)[nH]c2ccccc12,35.2% (active)
24,COC(=O)c1cc2sc(Cl)cc2n1CC(=O)NCC1CCCO1 (stereo not given),-16.1%
25,Cc1c(C#N)c(O)[nH]c(=O)c1N=Nc1ccc(Br)cc1C(=O)O,-13.8%

row,SMILES,"activity change, less the hit threshold"
1,CC1CCN(S(=O)(=O)c2ccc3nc(N4CCN(c5ccccc5)CC4)ccc3c2)CC1,-25.2%
2,COC(=O)c1sc(NC(=S)NC(=O)c2ccc(C)cc2)nc1C,-13.3%
3,O=C(NN1C(=O)C2C(c3ccccc3)C=CC(c3ccccc3)C2C1=O)c1cccc(Br)c1 (stereo not given),-3.8%
4,Cc1ccc(NC(=O)c2c([N+](=O)[O-])c(C(C)(C)C)nn2C)cc1,-17.2%
5,Cc1csc(NC(=O)C2C3C=CC(C3)C2C(=O)O)n1 (stereo not given),-13.2%
6,Cc1ccc(OCCC(=O)OC(C)C(=O)NC2CC2)cc1 (stereo not given),-9%
7,S=c1nc(-c2ccccc2)[nH]c2ccc(Br)cc12,135% (active)
8,Cc1cc(NC(C)C)n2c(nc3ccccc32)c1C#N,-21.5%
9,CC(=O)Oc1c(-c2ccco2)oc2ccccc2c1=O,6.8% (active)
10,O=C(COC(=O)c1cc(Br)ccc1O)Nc1cccnc1Cl,-19.3%
11,CCCN1C(=O)/C(=C/c2ccc(C)s2)NC1=S,80.4% (active)
12,CSc1nsc(SCC(=O)Nc2ccccc2C(=O)O)n1,-13%
13,CCCCN(C(=O)CC1CCCC1)c1c(N)n(CC(C)C)c(=O)[nH]c1=O,-9.9%
14,Cc1sc2nc(CN3CCOCC3)[nH]c(=S)c2c1C,93.4% (active)
15,CC(=O)c1c(NC(=O)c2ccccc2)[nH]c(-c2ccccc2)nc1=S,7% (active)
16,O=C(CNC1CCCCCC1)Nc1ccccc1N1CCOCC1,-21.6%
17,CC(/C=C1\N=C(SCc2ccccc2Cl)SC1=O)=C\c1ccccc1,-10.1%
18,Cc1nc(NCCc2ccc(S(N)(=O)=O)cc2)c2c(C)c(C)sc2n1,0.6% (active)
19,Cc1cccc(NC(=S)N/N=C2\CC(C)(C)Oc3ccc(O)cc32)c1,-9.9%
20,Cc1cc(C)nc(NS(=O)(=O)c2ccc(NC(=O)Cc3ccccc3)cc2)n1,-11.1%
21,CCOC(=O)N/N=C\c1ccc(-c2cc(Cl)ccc2Cl)o1,-17.6%
22,Cc1nn(-c2ccccc2)c(Cl)c1/C=C1\SC(=S)NC1=O,60.1% (active)
23,O=C(Nc1cccnc1)c1ccc(COc2ccccc2Br)o1,-13.5%
24,Cc1ccc(C(C)C)cc1S(=O)(=O)NC1CC(C)(C)NC(C)(C)C1,-26%
25,O=C(O)c1cccc2cc(-c3ccccc3)oc(=O)c12,-17.7%

row,SMILES,"activity change, less the hit threshold"
1,CC1=CN2C(=N)/C(=C/c3ccc(Sc4ccc(Cl)cc4)o3)C(=O)N=C2S1,-17.8%
2,CC(=O)NC(CSC(CC(=O)c1ccco1)c1ccc(C)cc1)C(=O)O (stereo not given),-4.9%
3,C=CCN(CC=C)C(=S)NC(=O)c1ccc(OC)c(Br)c1,46% (active)
4,CCOc1nc(-c2ccccc2)ccc1-c1noc(COC)n1,-13.5%
5,O=c1ccn(CCCBr)c(=O)[nH]1,-13.2%
6,COc1ccc(Cl)cc1C(=O)Nc1cccnc1Cl,-15.9%
7,N#Cc1c2n(c3c(=O)n(Cc4ccc(Cl)cc4)cnc13)CCCC2,-19.7%
8,Fc1ccc(NC(=S)Nc2nccs2)cc1,1.8% (active)
9,COc1cccc(C=NCC(C)N=Cc2cccc(OC)c2O)c1O (stereo not given),-2.9%
10,CC(C)(C)c1ccccc1NC(=S)NC1CCCC1,-7.6%
11,O=C(Nc1cc(Cl)ccc1O)C1CC(c2ccccc2Cl)=NO1 (stereo not given),-19.1%
12,N=C1SCC(=O)N1c1ncc(Cc2ccccc2Cl)s1,-20.8%
13,CCOc1ccccc1C(=O)NC1CC2CCCC(C1)N2Cc1nnnn1Cc1ccco1 (stereo not given),-26.4%
14,O=C(NC(=S)Nc1nc(-c2cccc([N+](=O)[O-])c2)cs1)c1ccccc1Cl,-10.8%
15,O=C(O)Cc1sc(-c2ccc(Cl)cc2)nc1-c1ccccc1,-19.7%
16,COC(=O)Cn1c(=NC(=O)c2sc3ccccc3c2Cl)sc2cc(S(N)(=O)=O)ccc21,-18.9%
17,CCCc1nc(SCC(=O)Nc2cc(C)on2)c2ccccc2n1,-19.7%
18,CCOC(=O)C(=CNc1cccc(C)n1)C(=O)OCC,-11.8%
19,CC(C)OC(=O)c1c2nc3ccccc3nc2n2c1[nH]c(=O)c1ccccc12,83.4% (active)
20,O=C1OCCC1Sc1nc2ccccc2c(=O)n1Cc1ccc(F)cc1 (stereo not given),-2%
21,CCOC(=O)N1CCN(c2c(-c3ccc(C)c(C)c3)c(=O)c2=O)CC1,-10.9%
22,Oc1c(N=NC(=S)Nc2ccccc2F)c2ccccc2n1Cc1cccc(Cl)c1,-13%
23,COc1ccc(S(=O)(=O)Nc2cccnc2)cc1,-17.2%
24,Cc1occc1C(=O)NNC(=S)NC(=O)COc1ccc(Cl)cc1Cl,64.9% (active)
25,Cc1ccc(-c2c(=O)n(O)c3ccccc3[n+]2[O-])cc1,59.1% (active)
